{
  "source": "PubChem BioAssay",
  "note": "The source made the active and inactive calls. How the calls were made is not given here.",
  "data": [
    {"target": "Pantothenate synthetase (Mycobacterium tuberculosis (strain ATCC 25618 / H37Rv)) (UniProt P9WIL5)", "sequence (P9WIL5 whole entry, looked up)": "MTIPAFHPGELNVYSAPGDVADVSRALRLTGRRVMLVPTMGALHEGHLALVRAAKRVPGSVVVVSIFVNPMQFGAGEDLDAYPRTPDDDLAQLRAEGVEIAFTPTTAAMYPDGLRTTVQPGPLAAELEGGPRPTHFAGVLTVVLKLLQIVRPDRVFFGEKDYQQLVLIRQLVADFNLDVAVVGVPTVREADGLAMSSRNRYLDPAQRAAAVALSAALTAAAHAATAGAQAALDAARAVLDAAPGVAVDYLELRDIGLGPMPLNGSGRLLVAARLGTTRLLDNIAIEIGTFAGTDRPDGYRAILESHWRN", "experiment": "Recombinant Mtb pantothenate synthetase (PanC) inhibitors, coupled enzyme, confirmatory (AID 375);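 further: 0% = full reaction with vehicle and 100% = no enzyme background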", "conditions": "coupled enzyme assay; at 10 µM, active compounds read high", "values": [
      {"smiles": "CN1CCN(C(=O)c2ccccc2N(Cc2ccccc2)S(C)(=O)=O)CC1", "inhibition": "0% (inactive)"},
      {"smiles": "COCCNC(=O)CCCCCN1C(=O)CCC1=O", "inhibition": "7% (inactive)"},
      {"smiles": "Fc1cccc2sc(Nc3nnc(-c4ccco4)o3)nc12", "inhibition": "8% (inactive)"},
      {"smiles": "C=CCn1c(SCc2ccc(C#N)cc2)nnc1-c1cccc(Cl)c1", "inhibition": "1% (inactive)"},
      {"smiles": "CCC(C)NC(=O)c1cn(CC)c2ccc(S(=O)(=O)N(C)C)cc2c1=O", "note": "(stereo not drawn)", "inhibition": "0% (inactive)"},
      {"smiles": "CC1(C)CC(=O)C(C=NCC2CCNCC2)=C(O)C1", "inhibition": "2% (inactive)"},
      {"smiles": "c1ccc(CCn2nnnc2C(c2cccs2)N2CCOCC2)cc1", "note": "(stereo not drawn)", "inhibition": "1% (inactive)"},
      {"smiles": "CCOC(=O)c1ccc2ncc(C(=O)OCC)c(NCCN(C)C)c2c1", "inhibition": "0% (inactive)"},
      {"smiles": "O=C(O)CSc1ccc2ccccc2n1", "inhibition": "5% (inactive)"},
      {"smiles": "c1cnc2c(SCc3ccc(-c4nnco4)cc3)cccc2c1", "inhibition": "2% (inactive)"},
      {"smiles": "CCCCOc1ccc(C(=O)CCN2CCCCC2)cc1", "inhibition": "9% (inactive)"},
      {"smiles": "CCOC(=O)c1[nH]c(C)c(C(=O)Nc2ccccc2C)c1C", "inhibition": "0% (inactive)"},
      {"smiles": "Cc1cc(NC(=O)CS(=O)(=O)c2cn(Cc3cccc(F)c3)c3ccccc23)no1", "inhibition": "4% (inactive)"},
      {"smiles": "NC(=O)C(Cc1ccccc1)NS(=O)(=O)c1ccc(N2CCCC2=O)cc1", "note": "(stereo not drawn)", "inhibition": "0% (inactive)"},
      {"smiles": "CS(=O)(=O)Nc1ccc(S(=O)(=O)Nc2nccs2)cc1", "inhibition": "0% (inactive)"},
      {"smiles": "CN(C(=O)CSc1nc2c(c(=O)[nH]1)CCCC2)C1CCCCC1", "inhibition": "0% (inactive)"},
      {"smiles": "COc1ccc(C2C(C(=O)c3sc(C)nc3C)=C(O)C(=O)N2CCN(C)C)cc1", "note": "(stereo not drawn)", "inhibition": "9% (inactive)"},
      {"smiles": "O=C(O)c1c(Cl)c(Cl)c(Cl)c(Cl)c1C(=O)N1CCOCC1", "inhibition": "0% (inactive)"}
    ]}
  ]
}
